This is an account of results in PubChem BioAssay (NCI).

The assay is described as follows: NCI Yeast Anticancer Drug Screen. Data for the rad52 strain (AID 147).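 Note: 0% = growth of vehicle-treated control cultures.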 The conditions noted are these: S. cerevisiae rad52 mutant growth inhibition, active compounds read high. As to the method: Growth inhibition of yeast strains with defined genetic alterations is measured as a screen for potential anti-cancer activity. Selected strains with alterations in DNA damage repair or cell cycle control were exposed to compounds and growth inhibition was measured relative to vehicle treated controls. The strain used in this assay is rad52

Structures are written as SMILES. About 79,000 compounds went through this panel and 15% of them were active in at least one assay; those are over-represented in the sample as a whole. A number with no mark means an inactive call. The source made the active and inactive calls. Cut-off read from the data, not from the text of the source: active = growth inhibition above about 70%; inactive = the rest.

On to `CNCCCNc1c2ccccc2nc2cccc([N+](=O)[O-])c12`, for which the growth inhibition is, setting by setting: (at 1.2 µM) 83% (active); (at 3.7 µM) 85% (active); (at 11.0 µM) 90% (active); (at 33.0 µM) 94% (active); (at 100.0 µM) 96% (active).

Turning to `Cc1ccc(NC(c2ccccc2)c2ccc3cccnc3c2O)cc1` (stereo not given), the growth inhibition was -1% (at 1.2 µM); 0% (at 3.7 µM); -1% (at 11.0 µM); -1% (at 33.0 µM); -2% (at 100.0 µM).

Take `NC1=NNC2(C(N)=N1)c1ccccc1-c1ccccc12`: the growth inhibition is -18% (at 1.2 µM); -14% (at 3.7 µM); -16% (at 11.0 µM); 16% (at 33.0 µM); 96% (active) (at 100.0 µM).

For `Cc1c(-c2ccccn2)ccc2ccccc12`, the growth inhibition by setting is: (at 1.2 µM) -2%; (at 3.7 µM) -1%; (at 11.0 µM) 0%; (at 33.0 µM) 2%; (at 100.0 µM) 46%.

As for `Cc1nc(Nc2ccccc2[N+](=O)[O-])sc1C(=O)CC(=O)C(=O)Nc1c(C(C)C)cccc1C(C)C`, the growth inhibition was -2% (at 1.2 µM); -2% (at 3.7 µM); -1% (at 11.0 µM); -5% (at 33.0 µM); 1% (at 100.0 µM).

With `N#CC(=Nc1ccccc1F)Nc1ccccc1F`, the growth inhibition was -3% (at 1.2 µM); -3% (at 3.7 µM); -2% (at 11.0 µM); 8% (at 33.0 µM); 9% (at 100.0 µM).

As for `COC(=O)C1=C(C(=O)OC)C(C(=O)OC)C(C(=O)OC)C(C(=O)OC)(C(=O)OC)C(C(=O)OC)=C1C(=O)OC` (stereo not given), the growth inhibition (at 1.2 µM) was -2%; the growth inhibition (at 3.7 µM) is -6%; the growth inhibition (at 11.0 µM) was 5%; the growth inhibition (at 33.0 µM) is 20%; the growth inhibition (at 100.0 µM) is 46%.

For `COc1ccc(N=CN(C)C)c(C)c1`, the growth inhibition (at 1.2 µM) was -24%; the growth inhibition (at 3.7 µM) is -26%; the growth inhibition (at 11.0 µM) was 0%; the growth inhibition (at 33.0 µM) was 83% (active); the growth inhibition (at 100.0 µM) was 94% (active).
